Some compounds were tested as several samples or in several runs, with calls that do not always agree. The source made the active and inactive calls. The calls were made as follows: active = hit-call score of the fitted dose curve at least 0.9, where 1 is the maximum; inactive = score below 0.9.
read-out: DNA damage-inducible transcript 3 (DDIT3), DDIT3 (gene 1649); assay: LTEA_HepaRG_DDIT3: Life Technologies and Expression Analysis (LTEA) Assay for DNA damage-inducible transcript 3 (DDIT3) using HepaRG (AID 2283488); conditions: mRNA level, 48 h; actives raise or lower the signal
Experimental: LTEA_HepaRG is a cell based, multiplexed-readout assay that uses HepaRG, a human liver cell line, with measurements taken at 48 hours after chemical dosing on a 96-well plate.LTEA_HepaRG_DDIT3 is one of 102 assay component(s) measured in the LTEA HepaRG cell culture assay. It is a marker of Oxidative Stress.Data from the assay component LTEA_HepaRG_DDIT3 was analyzed into 1 endpoint. This assay endpoint, LTEA_HepaRG_DDIT3, was analyzed with bidirectional fitting relative to DMSO as the negative control and baseline of activity. Using a type of inducible reporter, measures of mRNA induction for gain or loss-of-signal activity can be used to understand regulation of transcription factor activity. To generalize the intended target to other relatable targets, this assay endpoint is annotated to the dna binding intended target family, where the subfamily is basic leucine zipper.
A total of 1060 chemcials from the ToxCast library were tested in eight-point concentration-response experiments. Cell culture and cytotoxicity assays were conducted at Thermo Fisher Scientific's Custom Services facility (Madison, WI). A single lot of human HepaRG cells (Thermo Fisher Scientific, Frederick, MD) was used for the cell culture experiments. 96-well format collagen type I coated plates of human HepaRG cells were prepared using established methods. Briefly, cryopreserved HepaRG cells were thawed, plated at a density of approximately 100,000 cells/well in HepaRG Thaw, Plate, and General Purpose media (HPRG770, Thermo Fisher Scientific), and incubated for 48 hours. 0.5% DMSO was selected as vehicle control to balance the requisite need of DMSO in HepaRG cultures to maintain differentiation (for example, baseline metabolism, proportions of hepatocytes vs. cholangiocytes), while enabling further hepatic receptor pathway activation (for example, PXR and CAR) in response to chemical exposure. 48 hours after plating, the culture medium was replaced with HepaRG Serum-Free Incudtion Media. Cells were exposed to each test chemical in duplicate and maintained in CO2 incubators for another 48 hours. Chemical plates were thawed to room temperature and 200x concentrations of treatment groups were prepared. 8-point conentration-reponse curves were made with the highest exposure at 100 uM, followed by half-log dilutions, all in 0.5% DMSO. Each test plate contained variouse controls, induction positive controls (1mM phenobarbital), cytotoxicity positive controls ([…] aflatoxin B1), vehicle controls (0.5% DMSO), and total lysis controls (0.5% DMSO). Cell morphology images were taken using an Essen IncuCyte FLR automated microscope, with six 96-well plates imaged in about 24 minutes. Images were captured and exported and JPEG files. Spent culture media was transfered to black-well plates for the LDH assay, and remaining media was sorted at -80 C for later use. Cells were treated with RLT buffer and frozen until shipped for gene expression analysis. Total RNA was isolated from the cell suspension in 75 uL of Buffer RLT (Qiagen, Germantown, MD 20874) by Quintiles/Expression Analysis (Durham, NC) using a custom isolation procedure. Total RNA from each plate well was transferred to a preamplification plate. Fluidigm's 96.96 Dynamic ArrayTM (Fluidigm, Amsterdam, the Netherlands) technology was used for gene expression analyses by quantitative reverse transcription polymerase chain reaction (qRT-PCR, performed by Quintiles/Expression Analysis, Durham, NC)89. Standard TaqManTM Assays (Applied Biosystems/ThermoFisher Scientific, Foster City, CA) were used to assess the expression of 93 genes selected based on their selectivity and sensitivity to important hepatic receptors known to be modulated by environmental chemicals; importance in human hepatocyte functionality; and hepatotoxicity. […]

SMILES | outcome | AC50
ClCC(Cl)CCl | inactive | –
CC(C)(c1ccccc1)c1ccc(O)c(C(C)(C)c2ccccc2)c1 | inactive | –
O=C(O)C(F)(F)C(F)(F)C(F)(F)C(F)(F)C(F)(F)C(F)(F)F | inactive | –
CCC(C)(C)c1ccc(O)c(C(C)(C)CC)c1 | inactive | –
CC(=O)[O][Hg][c]1ccccc1 | inactive | –
COc1cc(-c2ccc(N)c(OC)c2)ccc1N | inactive | 80.3 µM (active)
O=C(O)C(F)(F)C(F)(F)C(F)(F)C(F)(F)C(F)(F)C(F)(F)C(F)(F)C(F)(F)C(F)(F)C(F)(F)F | inactive | –
O=c1[nH]c(=O)[nH]c(=O)[nH]1 | inactive | –
Oc1cccc2cccnc12 | inactive | –
CN(C)N=O | inactive | –
C[C@]12CCC(=O)C[C@@H]1CC[C@@H]1[C@@H]2CC[C@]2(C)[C@@H](O)CC[C@@H]12 | inactive | –
Cn1sc(Cl)cc1=O | inactive | –
CC(C)(C)c1cc(O)ccc1O | inactive | –
O=[N+]([O-])c1ccc(O)c([N+](=O)[O-])c1 | – | 89.7 µM (active)
CC(C)(C)CC(C)(C)c1ccc(O)cc1 | inactive | –
C=CC(=O)OCCCCCC(C)C | inactive | –

SMILES | outcome | AC50
CCOP(=S)(OCC)Oc1nc(Cl)c(Cl)cc1Cl | inactive | –
CCC(=O)C(CC(C)N(C)C)(c1ccccc1)c1ccccc1 (configuration not stated) | – | 36.2 µM (active)
O=C(O)C(Cl)(Cl)Cl | inactive | –
CC(C)(OO)c1ccccc1 | inactive | –
ClC1(Cl)C2(Cl)C3(Cl)C4(Cl)C(Cl)(Cl)C5(Cl)C3(Cl)C1(Cl)C5(Cl)C24Cl (configuration not stated) | inactive | –
CCN1CCC2(CC1)COc1cc3c(cc12)N(C(=O)c1ccc(-c2ccc(-c4nnc(C)o4)cc2C)cc1)CC3 | – | 11.6 µM (active)
C=C(C)C(=O)[O][Sn]([CH2]CCC)([CH2]CCC)[CH2]CCC | – | 92.4 µM (active)
C[C@@H]1C[C@@H]([C@H](O)CC2CC(=O)NC(=O)C2)C(=O)[C@@H](C)C1 | inactive | –
O=C1C2(Cl)C3(Cl)C4(Cl)C(Cl)(Cl)C5(Cl)C3(Cl)C1(Cl)C5(Cl)C24Cl (configuration not stated) | – | 89.4 µM (active)
O=C(Nc1ccc2[nH]ccc2c1)c1cc2cc(F)ccc2n1Cc1cccc(F)c1 | – | 18 µM (active)
CCOP(=S)(OCC)SCSP(=S)(OCC)OCC | inactive | –
CC12CC1(C)C(=O)N(c1cc(Cl)cc(Cl)c1)C2=O (configuration not stated) | inactive | –
NC(=O)O | inactive | –
CCCCCCCCc1ccc(O)cc1 | inactive | –
Cc1ccccc1N | inactive | –
